Measurements from PubChem BioAssay (Tox21).
Inconclusive results are not listed. Activity calls are given as the source filed them. Unless noted, the call rests on the fitted dose curve; in most records, active means well fitted curve in the direction sought with a large enough effect in the repeat runs; inconclusive means weak or mixed curves; inactive means no such curve, though single readings can be large; an effect the other way counts as inactive or inconclusive.

Key:
[1] = qHTS assay to identify aromatase inhibitors - cell viability counter screen (AID 743084);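 further: cells stimulated with testosterone during compound exposure; nearly all actives have a fitted effect of over 55% in size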
[2] = target: Aryl hydrocarbon receptor (Homo sapiens) (UniProt P35869); experiment: qHTS assay to identify small molecule that activate the aryl hydrocarbon receptor (AhR) signaling pathway (AID 743085);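 further: HG2L7.5c1 human HepG2 liver cells with stably integrated DRE-driven firefly reporter; series mostly up to about 70 µM; nearly all actives have a fitted effect of over 15% in size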
How it was run: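 HepG2 cells stably carrying a 20-DRE firefly luciferase reporter (HG2L7.5c1) treated with compound for 24 hr at 37C. Luciferase read by ONE-Glo luminescence, with CellTiter-Fluor viability read first.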

[3] = qHTS assay to identify small molecule that activate the aryl hydrocarbon receptor (AhR) signaling pathway - cell viability counter screen (AID 743086);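 further: HepG2 liver cells carrying the AhR DRE luciferase reporter; series mostly up to about 70 µM; nearly all actives have a fitted effect of over 45% in size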
How it was run: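 HepG2-AhR-luc (HG2L7.5c1) cells, 4000/well, treated 24 h at 37 C with compound; viability measured as CellTiter-Fluor fluorescence after 30 min in the same wells as the luciferase read.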

[4] = qHTS assay to identify small molecule antagonists of the peroxisome proliferator-activated receptor gamma (PPARg) signaling pathway - cell viability counter screen (AID 743194); conditions: Potency: co-treated with 50 nM rosiglitazone; further: nearly all actives have a fitted effect of over 55% in size
How it was run: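 Cytotoxicity counter screen in PPARg-bla HEK293H cells, same wells as reporter assay. Compounds plus 50 nM rosiglitazone (final) for 17 h at 37 C, then viability read by CellTiter-Glo luminescence.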

[5] = qHTS assay for small molecule agonists of the antioxidant response element (ARE) signaling pathway (AID 743202; active means well fitted activation curve with a large enough effect in the signal ratio in the repeat runs, not every such curve was filed as active; the % refers to the signal ratio)
How it was run: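 ARE-bla HepG2 cells (beta-lactamase reporter under the antioxidant response element), plated 5 hours, then exposed to compounds 16 hours at 37 C. LiveBLAzer B/G FRET substrate added for 2 hours at room temperature; fluorescence intensity read.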

[6] = qHTS assay for small molecule agonists of the antioxidant response element (ARE) signaling pathway - cell viability counter screen (AID 743203; calls by dose curve; further: nearly all actives have a fitted effect of over 55% in size)
How it was run: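 CellSensor ARE-bla HepG2 cells, 2,000 per well, rested 5 hrs at 37C/5% CO2, then exposed to compound in DMSO for 16 hrs; viability read as CellTiter-Glo luminescence after 30 min at room temperature, in the reporter wells.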

[7] = qHTS assay for small molecule activators of the heat shock response signaling pathway - cell viability counter screen (AID 743209); further: nearly all actives have a fitted effect of over 50% in size
How it was run: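 CellSensor HSE-bla HeLa cells, plated overnight at 37 C/5% CO2, were exposed to compounds in DMSO for 5 h at 37 C. Viability was then read in the same wells by CellTiter-Glo luminescence after 30 min at room temperature.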

[8] = qHTS assay for small molecule activators of the heat shock response signaling pathway (AID 743210; active means well fitted activation curve with a large enough effect in the signal ratio in the repeat runs, with a control signal flat, not every such curve was filed as active; the % refers to the signal ratio; further: series mostly up to about 63 µM)
How it was run: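 HSE-bla HeLa cells (beta-lactamase reporter under heat shock response elements), plated overnight, then exposed to compounds 5 h at 37 C; LiveBLAzer B/G FRET substrate added, 2.5 h at room temperature, fluorescence intensity read.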

[9] = qHTS assay to identify small molecule agonists of the peroxisome proliferator-activated receptor delta (PPARd) signaling pathway - cell viability counter screen (AID 743211); further: nearly all actives have a fitted effect of over 55% in size
How it was run: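 PPARd-bla HEK293H cells (3000/well) were pre-incubated 5 h at 37 C, then exposed to compound for 17 h at 37 C. After 2 h with LiveBLAzer substrate, CellTiter-Glo was added to the same wells; luminescence read after 30 min at room temperature.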

[10] = target: Peroxisome proliferator-activated receptor delta (Homo sapiens) (UniProt Q03181); experiment: qHTS assay to identify small molecule agonists of the peroxisome proliferator-activated receptor delta (PPARd) signaling pathway (AID 743212; calls by dose curve)
How it was run: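 GeneBLAzer UAS-bla HEK293H cells carrying a PPARδ construct were exposed to compounds at 37 °C. Beta-lactamase activity was read by FRET fluorescence after 2 h at room temperature with LiveBLAzer B/G substrate.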

[11] = qHTS assay to identify small molecule antagonists of the peroxisome proliferator-activated receptor delta (PPARd) signaling pathway - cell viability counter screen (AID 743213); further: nearly all actives have a fitted effect of over 50% in size
How it was run: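 HEK293H cells with the PPARd UAS-bla reporter, co-treated 17 h at 37 C with compounds and L165041 (300 nM final), were lysed with CellTiter-Glo. Luminescence indicated viable cell content.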

[12] = qHTS assay to identify small molecule agonists of the farnesoid-X-receptor (FXR) signaling pathway - cell viability counter screen (AID 743218); further: nearly all actives have a fitted effect of over 45% in size
How it was run: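 FXR-UAS-bla HEK 293T cells, plated 5 h at 37 C, were exposed to compounds for 16 h at 37 C. CellTiter-Glo was then added to the same wells as the bla readout; luminescence read after 30 min at room temperature.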

[13] = qHTS assay to identify small molecule antagonists of the farnesoid-X-receptor (FXR) signaling pathway - cell viability counter screen (AID 743221; active means well fitted cell-killing curve with a large enough effect in the repeat runs, not every such curve was filed as active; further: nearly all actives have a fitted effect of over 50% in size)
How it was run: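 GeneBLAzer FXR-UAS-bla HEK 293T cells, compound plus chenodeoxycholic acid (50 uM final), 16 h at 37 C. CellTiter-Glo added to the same wells after the beta-lactamase read; luminescence read after 30 min at room temperature as viability.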

[14] = target: Vitamin D3 receptor (Homo sapiens) (UniProt P11473); experiment: qHTS assay to identify small molecule agonists of the vitamin D receptor (VDR) signaling pathway (AID 743222; calls by dose curve)
How it was run: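 VDR-bla cells were plated 4 h at 37C/5% CO2, then exposed to compounds in DMSO for 16 h. After LiveBLAzer B/G FRET substrate addition and 2 h at room temperature, beta-lactamase reporter fluorescence was read.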

[15] = target: Vitamin D3 receptor (Homo sapiens) (UniProt P11473); experiment: qHTS assay to identify small molecule antagonists of the vitamin D receptor (VDR) signaling pathway (AID 743223; active means well fitted inhibition curve with a large enough effect in the signal ratio in the repeat runs, not every such curve was filed as active; the % refers to the signal ratio)
How it was run: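 VDR-bla cells were treated with compound plus 3 nM final 1alpha,25-dihydroxyvitamin D3 for 16 h at 37C. Beta-lactamase reporter read by B/G FRET substrate fluorescence after 2 h at room temperature. qHTS format.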

[16] = target: Peroxisome proliferator-activated receptor delta (Homo sapiens) (UniProt Q03181); experiment: qHTS assay to identify small molecule antagonists of the peroxisome proliferator-activated receptor delta (PPARd) signaling pathway (AID 743215; active means well fitted inhibition curve with a large enough effect in the signal ratio in the repeat runs, not every such curve was filed as active; the % refers to the signal ratio;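 further: cells stimulated with agonist L165041 at 300 nM final during compound exposure; series mostly up to about 62 µM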)
How it was run: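 PPARd UAS-bla HEK293H cells were pre-incubated 5 h at 37 C, then given test compounds in DMSO plus agonist L165041 (300 nM final). After 17 h at 37 C, beta-lactamase FRET substrate was added; fluorescence read after 2 h at room temperature.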

[17] = target: Peroxisome proliferator-activated receptor gamma (Homo sapiens) (UniProt P37231); experiment: qHTS assay to identify small molecule antagonists of the peroxisome proliferator-activated receptor gamma (PPARg) signaling pathway (AID 743191; calls by dose curve; further: series mostly up to about 63 µM; nearly all actives have a fitted effect of over 30% in size)
How it was run: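 GeneBLAzer PPARg UAS-bla HEK293H cells, 5 h post-plating, exposed to compounds 17 h at 37C. LiveBLAzer B/G FRET substrate added for 1 h at room temperature; beta-lactamase reporter read by fluorescence intensity.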

[18] = target: Bile acid receptor (Homo sapiens) (UniProt Q96RI1); experiment: qHTS assay to identify small molecule antagonists of the farnesoid-X-receptor (FXR) signaling pathway (AID 743217; active means well fitted inhibition curve with a large enough effect in the signal ratio in the repeat runs, not every such curve was filed as active; the % refers to the signal ratio)
How it was run: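 FXR-UAS-bla HEK 293T cells pre-incubated 5 h at 37 °C, then exposed to compounds with chenodeoxycholic acid (50 uM final) for 16 h at 37 °C. Beta-lactamase reporter read by LiveBLAzer B/G FRET substrate fluorescence after 2 h at room temperature.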

[19] = target: Bile acid receptor (Homo sapiens) (UniProt Q96RI1); experiment: qHTS assay to identify small molecule agonists of the farnesoid-X-receptor (FXR) signaling pathway (AID 743220; active means well fitted activation curve with a large enough effect in the signal ratio in the repeat runs, not every such curve was filed as active; the % refers to the signal ratio)
How it was run: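 Beta-lactamase reporter under UAS control in GeneBLAzer FXR HEK 293T cells (5000/well) measured with LiveBLAzer FRET substrate after 2 h at room temperature. Compound exposure lasted 16 h at 37C.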

Measured: Potency

Sequence of Vitamin D3 receptor (Homo sapiens) (P11473 whole entry, looked up): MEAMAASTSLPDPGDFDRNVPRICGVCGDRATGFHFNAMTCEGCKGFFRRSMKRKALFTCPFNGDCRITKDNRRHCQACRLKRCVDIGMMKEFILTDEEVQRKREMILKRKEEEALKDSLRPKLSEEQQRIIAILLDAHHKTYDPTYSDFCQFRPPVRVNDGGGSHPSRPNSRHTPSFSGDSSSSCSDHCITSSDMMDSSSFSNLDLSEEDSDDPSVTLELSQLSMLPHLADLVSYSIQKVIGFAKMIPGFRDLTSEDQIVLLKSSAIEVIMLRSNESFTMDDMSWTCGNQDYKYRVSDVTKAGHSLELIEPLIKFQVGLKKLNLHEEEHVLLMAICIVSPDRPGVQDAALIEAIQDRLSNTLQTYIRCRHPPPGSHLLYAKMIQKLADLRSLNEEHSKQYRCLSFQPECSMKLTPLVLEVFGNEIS
Sequence of Bile acid receptor (Homo sapiens) (Q96RI1 whole entry, looked up): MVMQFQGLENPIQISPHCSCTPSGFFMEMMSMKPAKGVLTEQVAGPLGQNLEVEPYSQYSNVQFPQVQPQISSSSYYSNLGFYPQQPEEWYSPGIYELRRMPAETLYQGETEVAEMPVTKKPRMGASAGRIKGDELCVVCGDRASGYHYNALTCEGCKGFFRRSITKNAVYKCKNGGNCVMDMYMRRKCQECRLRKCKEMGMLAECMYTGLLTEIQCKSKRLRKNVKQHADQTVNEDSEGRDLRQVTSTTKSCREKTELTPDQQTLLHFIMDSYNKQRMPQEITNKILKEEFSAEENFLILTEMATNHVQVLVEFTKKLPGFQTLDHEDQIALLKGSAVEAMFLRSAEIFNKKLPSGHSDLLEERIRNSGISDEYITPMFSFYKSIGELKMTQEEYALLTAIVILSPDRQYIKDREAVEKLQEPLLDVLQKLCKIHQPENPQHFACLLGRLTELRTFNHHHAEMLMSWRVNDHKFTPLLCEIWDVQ
Sequence of Peroxisome proliferator-activated receptor delta (Homo sapiens) (Q03181 whole entry, looked up): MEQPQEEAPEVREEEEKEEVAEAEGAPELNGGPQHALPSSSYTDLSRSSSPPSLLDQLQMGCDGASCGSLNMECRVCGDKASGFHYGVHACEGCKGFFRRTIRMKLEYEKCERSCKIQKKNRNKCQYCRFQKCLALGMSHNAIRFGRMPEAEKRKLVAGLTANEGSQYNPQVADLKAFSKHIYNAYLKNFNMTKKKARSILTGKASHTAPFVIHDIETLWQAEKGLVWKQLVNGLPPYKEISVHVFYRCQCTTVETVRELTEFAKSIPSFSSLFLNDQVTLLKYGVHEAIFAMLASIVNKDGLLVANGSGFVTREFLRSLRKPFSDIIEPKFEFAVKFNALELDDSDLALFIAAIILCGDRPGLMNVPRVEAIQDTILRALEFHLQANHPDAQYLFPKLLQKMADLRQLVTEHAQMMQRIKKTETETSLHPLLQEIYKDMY
Sequence of Peroxisome proliferator-activated receptor gamma (Homo sapiens) (P37231 whole entry, looked up): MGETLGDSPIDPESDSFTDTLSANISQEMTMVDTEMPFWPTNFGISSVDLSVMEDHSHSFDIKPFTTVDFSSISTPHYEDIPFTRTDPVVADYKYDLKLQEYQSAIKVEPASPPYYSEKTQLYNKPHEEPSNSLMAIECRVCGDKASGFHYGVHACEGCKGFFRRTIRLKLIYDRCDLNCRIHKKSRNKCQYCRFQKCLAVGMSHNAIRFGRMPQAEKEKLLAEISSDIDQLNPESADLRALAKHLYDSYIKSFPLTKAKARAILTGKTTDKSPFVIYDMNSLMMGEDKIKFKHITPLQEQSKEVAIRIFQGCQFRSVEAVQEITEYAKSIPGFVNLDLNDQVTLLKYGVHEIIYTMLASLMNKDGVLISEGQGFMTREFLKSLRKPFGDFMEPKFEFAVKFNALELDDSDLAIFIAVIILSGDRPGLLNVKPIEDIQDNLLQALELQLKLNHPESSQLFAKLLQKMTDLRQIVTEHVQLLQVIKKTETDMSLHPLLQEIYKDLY
Sequence of Aryl hydrocarbon receptor (Homo sapiens) (P35869 whole entry, looked up): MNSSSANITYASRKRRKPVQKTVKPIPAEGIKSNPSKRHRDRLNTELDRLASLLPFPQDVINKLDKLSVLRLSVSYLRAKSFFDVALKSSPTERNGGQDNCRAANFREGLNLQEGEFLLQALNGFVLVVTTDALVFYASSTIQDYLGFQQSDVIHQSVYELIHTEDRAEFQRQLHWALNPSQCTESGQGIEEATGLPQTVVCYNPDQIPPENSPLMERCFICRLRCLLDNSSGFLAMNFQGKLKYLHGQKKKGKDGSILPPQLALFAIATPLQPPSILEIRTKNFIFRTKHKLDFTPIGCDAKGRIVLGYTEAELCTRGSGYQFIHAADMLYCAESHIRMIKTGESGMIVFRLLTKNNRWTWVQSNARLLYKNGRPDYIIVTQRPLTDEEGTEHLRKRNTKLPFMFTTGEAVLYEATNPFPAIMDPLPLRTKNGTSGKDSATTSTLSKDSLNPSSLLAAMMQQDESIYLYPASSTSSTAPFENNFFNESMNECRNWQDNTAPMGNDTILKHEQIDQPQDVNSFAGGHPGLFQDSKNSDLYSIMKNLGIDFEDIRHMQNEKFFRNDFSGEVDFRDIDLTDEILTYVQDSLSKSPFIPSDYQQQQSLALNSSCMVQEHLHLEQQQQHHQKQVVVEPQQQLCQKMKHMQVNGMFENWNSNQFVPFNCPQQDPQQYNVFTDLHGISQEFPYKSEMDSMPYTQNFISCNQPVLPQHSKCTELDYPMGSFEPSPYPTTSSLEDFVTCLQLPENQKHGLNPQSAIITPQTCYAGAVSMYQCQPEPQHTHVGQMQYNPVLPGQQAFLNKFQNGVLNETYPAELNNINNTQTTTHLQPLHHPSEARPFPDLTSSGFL

CS(=O)(=O)c1cc(C(F)(F)F)ccc1C(=O)c1cnoc1C1CC1
not listed: [16] | [17] | [18] | [19]
inactive: all other assays above

NC(=O)O
not listed: [17] | [18] | [19]
inactive: all other assays above

CC(C1CC1)C(O)(Cn1cncn1)c1ccc(Cl)cc1 (stereo not given)
not listed: [5] | [12] | [15] | [17] | [18] | [19]
inactive: all other assays above

CN1C(=S)CN=C(c2ccccc2)c2cc(Cl)ccc21
not listed: [11] | [19]
inactive: all other assays above

CC(C)COP(=O)(OCC(C)C)OCC(C)C
not listed: [10] | [15]
inactive: all other assays above

COC(=O)C(C)Oc1ccc(Oc2ccc(Cl)cc2Cl)cc1 (stereo not given)
not listed: [16]
inactive: all other assays above

ClC(Cl)C(Cl)Cl
not listed: [10] | [14] | [16] | [17]
inactive: all other assays above

[As]#[In]
not listed: [5] | [10] | [14] | [15] | [16] | [17] | [18] | [19]
inactive: all other assays above

CCCSC(=O)Cl
not listed: [17] | [19]
inactive: all other assays above

CCCCCCBr
not listed: [5] | [10] | [11] | [12] | [16] | [17] | [18] | [19]
inactive: all other assays above

CCS(=O)(=O)C(C)(C)S(=O)(=O)CC
not listed: [10] | [16] | [17] | [19]
inactive: all other assays above

O=NN1CCN(N=O)CC1
not listed: [10] | [16] | [17] | [19]
inactive: all other assays above
